The whole screen tested about 320,000 compounds, of which about 22,000 (6.9%) were called active. Entries that show only a call come without a potency. Not shown: some 27% with an inconclusive outcome. Only a selection was taken, and actives are over-represented in it overall. Unmarked numbers belong to inactive results. The call rests on the fitted dose curve; in most records, active means well fitted inhibition curve with a large enough effect; inconclusive means small, poorly fitted or top-dose-only effect, or another doubt; inactive means no such curve, though single readings can be large or run the other way.

Our source for the Potency and activity change, negative = inhibition values is PubChem BioAssay AID504834 (National Center for Advancing Translational Sciences (NCATS), 2011).
Potency means the concentration at half of the fitted maximal effect.

This experiment in a line: Primary qHTS for delayed death inhibitors of the malarial parasite plastid, 96 hour incubation. As to conditions: P. falciparum luciferase reporter growth; series mostly up to 28.7 µM. The method, boiled down: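 Luminescence readout: decreased luciferase signal marks inhibited growth of reporter-expressing P. falciparum in infected red cells (2% hematocrit, 0.05% parasitemia final), exposed to compound two generations (96 h, 37 C, 5% CO2).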
For orientation: qHTS replaces the single test concentration by a dilution series.
As to `CCn1c(SCc2ccccc2)nc2cc(OC)c(OC)cc2c1=O`, the Potency is 2.94 µM (active).
For `COCCCn1c(SCC(=O)NC2CCCC2)nnc1-c1ccccc1`, the Potency entry was “inactive”.
Turning to `Cc1ccc(C(O)P(=O)(OC(C)C)c2ccc(N(C)C)cc2)cc1` (configuration not stated), the Potency entry is “inactive”.
The same measure, in the same setting: the result for `Cc1ccc(S(=O)(=O)NCCCn2ccnc2)cc1C(=O)NC(C)C` reads “inactive”.
As for `CC(C)(C)C(=O)NC1CC2CCCC(C1)N2C(=O)Nc1ccccc1F` (configuration not stated), the Potency result was “inactive”.
On to `O=C(NC1CCN(C(=S)Nc2ccc(Cl)cc2)CC1)C1CCCCC1`, for which the Potency entry is “inactive”.
On the same count and under the same terms, in the case of `Cn1cccc1C(=O)N1CCc2ccccc2C1` it was “inactive”.
Regarding `COc1ccc(S(=O)(=O)n2nc(C)c(S(=O)(=O)N3CCOCC3)c2C)cc1`, the Potency entry is “inactive”.
For `Cc1ccccc1-c1n[nH]c(=S)n1C`, the activity change, negative = inhibition was 19.3% [at 5.75 µM].
`O=c1[nH]c(CSc2ccccc2)nc2c1oc1ccccc12`: the Potency is 5.22 µM (active).
Regarding `Cc1cc(NC(=O)CSC2=NS(=O)(=O)c3cc(Cl)ccc3N2)no1`, the Potency result was “inactive”.
Same read-out and setting: in the case of `CCCc1ccc(OCC(O)CN2CCN(CCO)CC2)cc1` (configuration not stated) it was 10.4 µM (active).
For `Nn1c(Cc2cccc3ccccc23)nnc1SCC(=O)N1CC(=O)Nc2ccccc21`, the Potency entry was “inactive”.
Same read-out and setting: in the case of `[2H]C(CCOS(N)(=O)=O)c1ccccc1` (configuration not stated) it was “inactive”.
On to `O=C1CSC(=S)N1c1ccc(Cl)c(Cl)c1`, for which the Potency entry was “inactive”.
For the compound `CCN(CC)C(=O)Oc1ccc(Br)cc1C(=O)Nc1ccc(F)c(Cl)c1`, the Potency was 11.7 µM (active).
Consider `Clc1ccc(C[n+]2cc(-c3ccccc3)n3c2CCC3)cc1`, for which the Potency is 0.586 µM (active).
As to `CCCCSc1nc2ccccc2[nH]1`, the Potency result was “inactive”.
On the same count and under the same terms, the result for `Cn1c2ccccc2c(=O)c2c(O)cccc21` reads “inactive”.
`O=C(Nc1ccccc1C(=O)N1CCOCC1)c1ccc(Cl)cc1`: the Potency was 13.1 µM (active).
For the compound `NC(=O)c1ccc(-c2csnn2)cc1`, the Potency result was “inactive”.
On to `CC(C)(C)c1cc[n+](-c2[nH]c(=O)sc2/C=N/N=C(\[O-])c2ccccc2)cc1`, for which the Potency result was “inactive”.
With `CCn1nnnc1SCC(=O)Nc1ccc(N(C)C)cc1`, the Potency entry is “inactive”.
On to `CC(NC(=O)COc1cccnc1[N+](=O)[O-])c1ccc(Cl)cc1Cl` (configuration not stated), for which the Potency result is “inactive”.
The same measure, in the same setting: in the case of `O=C(NC1CC2CCCC(C1)N2C(=O)N1CCCCC1)C1CCCCC1` (configuration not stated) it was 14.7 µM (active).
On to `O=C(C1CCC1)N1CCN(c2ccccc2)CC1`, for which the Potency result is “inactive”.
As for `CC1(C)C(C=C(Cl)Cl)C1C(=O)N(Cc1ccc(Cl)cc1)C1CCS(=O)(=O)C1` (configuration not stated), the Potency was 11.7 µM (active).
On to `Cc1nc(C)c2c(c1C(F)(F)F)-c1ccccc1C2(F)F`, for which the Potency is 11.7 µM (active).
On the same count and under the same terms, in the case of `COc1ccc(S(=O)(=O)N2CCCC(C(=O)NCCCn3ccnc3)C2)cc1OC` (configuration not stated) it was “inactive”; in that of `O=S(=O)(c1cccc(-c2nnc3n2CCCCC3)c1)N1CCOCC1`, “inactive”.
The same measure, in the same setting: the result for `Cc1nc(Cl)c2oc3ccccc3c2n1` reads “inactive”; that for `Cc1ccc2c(cnn2C(=O)CCC(=O)NC2CCCC2)c1`, “inactive”.
For `O=C(COc1ccccc1)Nc1ccc(C(=O)N2CCCC2)cc1`, the Potency entry was “inactive”.
`COc1cc(OC)c(N2CC(C(=O)Nc3cc(Cl)ccc3N3CCOCC3)CC2=O)cc1Cl` (configuration not stated): the Potency is 11.7 µM (active).
On to `CN=C1S/C(=C\c2ccc(Sc3ccc(Cl)cc3)o2)C(=O)N1C`, for which the Potency result is “inactive”.
Turning to `C[C@@H](Nc1nc(-c2ccccc2)nc2c1oc1ccccc12)C(=O)O`, the Potency entry was “inactive”.
Take `Cn1c(CCC(=O)Nc2ccccc2F)nnc1SCC(=O)Nc1ccccc1Cl`: the Potency result is “inactive”.
On to `CCOCCCNC(=S)N1CCC(NC(=O)C2CCCCC2)CC1`, for which the Potency entry was “inactive”.
Still for that read-out and setting: in the case of `COc1ccccc1OCCC(=O)OCC(=O)NCc1ccccc1` it was “inactive”.
On to `Cc1noc(C)c1C(=O)OCC(=O)N1CCN(S(=O)(=O)c2ccc3ccccc3c2)CC1`, for which the Potency entry was “inactive”.
For `C[C@H](OC(=O)n1ccnc1)[C@@H]1O[C@@]2(C)CCC[C@@H]1O2`, the Potency result was “inactive”.
For the compound `CCn1c(SCC(=O)c2ccc3ccccc3c2)nnc1-c1cccs1`, the Potency entry was “inactive”.
Same read-out and setting: in the case of `CCOc1ccc(NC(=O)CN(C)C(=O)c2c(C)noc2C)cc1OCC` it was “inactive”; in that of `C=CCn1c(COc2ccccc2C)nnc1SCC(=O)O`, “inactive”; in that of `Cc1cc(S(=O)(=O)NC2CCCC2)ccc1-n1cnnn1`, “inactive”.
For the compound `COc1cc(C(=S)NCc2ccccc2)cc(Br)c1O`, the Potency entry was “inactive”.
Take `CCOc1ccc2nc(N3CCCN(C(=O)Nc4ccccc4C)CC3)c(C#N)cc2c1`: the Potency is 13.1 µM (active).
As for `COc1ccc(C(=O)NCCNc2ccc([N+](=O)[O-])cn2)cc1`, the Potency entry is “inactive”.
As to `Cn1c2ccccc2c2c(C(=O)N3CCN(c4ccc(F)cc4)CC3)cn(C3CCCC3)c(=O)c21`, the Potency result is “inactive”.
Still for that read-out and setting: the result for `Nc1nnn(CC(=O)N/N=C/c2ccc(O)cc2)n1` reads “inactive”; that for `CNC(=O)CSc1nnnn1-c1ccc(C)cc1C`, “inactive”; that for `CCOc1ccc(S(=O)(=O)NCCCn2ccnc2)cc1NC(C)=O`, 13.1 µM (active).
Turning to `COc1cc(C(=O)NCc2cc3cc(Cl)ccc3n2C)cc(OC)c1OC`, the Potency result was “inactive”.
On the same count and under the same terms, the result for `CC(C)CC(=O)N1CCN(Cc2cccc(Cl)c2)CC1` reads “inactive”.
Take `O=C(OCC(=O)N1CCN(C(=O)c2ccco2)CC1)c1cccc(O)c1`: the Potency entry is “inactive”.
Same read-out and setting: in the case of `Cc1ccc(-n2c(SCC(=O)N/N=C/C=C/c3ccccc3[N+](=O)[O-])nc3ccccc3c2=O)cc1` it was 10.4 µM (active); in that of `COc1ccccc1C(=O)OCC(=O)NCCNC(=O)COC(=O)c1ccccc1OC`, “inactive”; in that of `CCCCOP(=O)(c1ccc(N(C)C)cc1)C(O)c1cc(OC)ccc1OC` (configuration not stated), “inactive”.
As to `COc1cc(Cl)c(C)cc1NC(=O)CN1CCCCCC1`, the Potency entry was “inactive”.
Take `CC(=O)Nc1ccc(S(=O)(=O)Nc2nc(-c3ccc(C(C)(C)C)cc3)cs2)cc1`: the Potency is 1.65 µM (active).
With `COc1ccc(NC(=O)CSc2ccc(-c3ccco3)nn2)c(OC)c1`, the Potency is 14.7 µM (active).
As for `COc1ccc(NC(=O)CCC(=O)Nc2nnc(C3CCCCC3)s2)cc1`, the Potency entry was “inactive”.
Turning to `CSc1ccccc1OCc1cc(C(=O)N2C[C@H]3CC[C@H]2C3)no1`, the Potency entry is “inactive”.
In the case of `C=CCCN(Cc1ccccc1)S(=O)(=O)c1ccccc1Br`, the Potency result was “inactive”.
Take `CCOc1ccc(S(=O)(=O)N2CCC(c3ccccc3)CC2)cc1C(=O)O`: the Potency entry was “inactive”.
In the case of `Cc1nc(SCC(=O)N2CCc3ccccc3C2)c2c(C)c(C)sc2n1`, the Potency result was “inactive”.
Turning to `CCN(CC)S(=O)(=O)c1ccc(NC(=O)c2cnc(C)cn2)cc1`, the Potency entry is “inactive”.
In the case of `O=S(=O)(c1cccc(-c2cn3ccccc3n2)c1)N1CCCC1`, the Potency entry is “inactive”.
For `CCCCNC(=O)CCn1c(=O)c2ccccc2n(Cc2cc(C)ccc2C)c1=O`, the Potency entry is “inactive”.
Take `CC(=O)Nc1ccc(NC(=O)CSc2nnc(C3CC3)n2-c2ccccc2)cc1`: the Potency entry is “inactive”.
As to `Cc1nn(CC(=O)NC2CCCCC2)c(=O)c2cccn12`, the Potency result is “inactive”.
Consider `O=S(=O)(c1cccc(-c2nnc(SC(F)F)n2-c2ccccc2)c1)N1CCCCC1`, for which the Potency is 7.38 µM (active).
